# Measurements published in PubChem BioAssay AID1159580 (chemical genetic matrix, 2015).
# Several values for one entry are separate records, joined by “and”; a condition that tells them apart may be missing. Equal values may be shown once. The whole screen tested about 5,500 compounds, of which about 2,000 (36%) were called active. Inconclusive results (about 18%) are left out. The list shows a part of the results. Values without a mark were called inactive. No stated cut-off is given here; in the data, active means normalized growth mostly below about 0.91 (no sharp cut-off); inconclusive means no clear call, values can overlap the other calls; inactive means mostly above about 0.92.
# Assay: chemical genetic growth profiling, strain panel (AID 1159580);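 further: tested at 20 µM; growth read once vehicle control cultures reached saturation at 30 °C; 1 = growth at the plate median or of vehicle wells; lower values mean less growth of the strain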
# Conditions: S. cerevisiae deletion strains, growth OD
smiles,measurement,setting,value
COc1ccc(-c2coc3c(OC)c(OC)cc(O)c3c2=O)cc1,normalized growth,"locus YAL021C, strain ccr4, active compounds read low",1.03
same,normalized growth,"locus YAL026C, strain drs2, active compounds read low",1
same,normalized growth,"locus YAL030W, strain snc1, active compounds read low",0.997
same,normalized growth,"locus YBL061C, strain skt5, active compounds read low",0.999
same,normalized growth,"locus YBR009C, strain hhf1, active compounds read low",1.01
same,normalized growth,"locus YBR021W, strain FUR4, active compounds read low",0.838 (active)
same,normalized growth,"locus YBR023C, strain chs3, active compounds read low",0.99
same,normalized growth,"locus YBR171W, strain sec66, active compounds read low",1.03
same,normalized growth,"locus YBR229C, strain ROT2, active compounds read low",0.988
same,normalized growth,"locus YBR231C, strain swc5, active compounds read low",0.994
same,normalized growth,"locus YBR279W, strain paf1, active compounds read low",0.995
same,normalized growth,"locus YCL011C, strain gbp2, active compounds read low",0.998
same,normalized growth,"locus YCL016C, strain dcc1, active compounds read low",1
same,normalized growth,"locus YCL029C, strain bik1, active compounds read low",0.975
same,normalized growth,"locus YCL061C, strain MRC1, active compounds read low",1.01
same,normalized growth,"locus YCL069W, strain vba3, active compounds read low",0.999
same,normalized growth,"locus YCR088W, strain abp1, active compounds read low",0.997
same,normalized growth,"locus YDL005C, strain med2, active compounds read low",1
same,normalized growth,"locus YDL035C, strain GPR1, active compounds read low",0.981
same,normalized growth,"locus YDL040C, strain nat1, active compounds read low",1
same,normalized growth,"locus YDL074C, strain BRE1, active compounds read low",0.924
same,normalized growth,"locus YDL101C, strain DUN1, active compounds read low",0.988
same,normalized growth,"locus YDL185W, strain tfp1, active compounds read low",1.01
same,normalized growth,"locus YDL192W, strain arf1, active compounds read low",0.942
same,normalized growth,"locus YDR001C, strain nth1, active compounds read low",0.997
same,normalized growth,"locus YDR069C, strain doa4, active compounds read low",1
same,normalized growth,"locus YDR101C, strain arx1, active compounds read low",0.947
same,normalized growth,"locus YDR137W, strain rgp1, active compounds read low",0.951
same,normalized growth,"locus YDR159W, strain sac3, active compounds read low",0.988
same,normalized growth,"locus YDR162C, strain NBP2, active compounds read low",0.959
same,normalized growth,"locus YDR195W, strain ref2",1.05
same,normalized growth,"locus YDR297W, strain sur2, active compounds read low",0.992
same,normalized growth,"locus YDR318W, strain mcm21, active compounds read low",0.948
same,normalized growth,"locus YDR334W, strain swr1, active compounds read low",1.01
same,normalized growth,"locus YDR335W, strain msn5, active compounds read low",1
same,normalized growth,"locus YDR388W, active compounds read low",0.974
same,normalized growth,"locus YDR392W, strain spt3, active compounds read low",0.965
same,normalized growth,"locus YDR502C, strain sam2, active compounds read low",0.95
same,normalized growth,"locus YEL003W, strain gim4, active compounds read low",0.994
same,normalized growth,"locus YEL037C, strain rad23, active compounds read low",1.01
same,normalized growth,"locus YEL061C, strain CIN8 (second series), active compounds read low",1.01
same,normalized growth,"locus YER015W, strain faa2, active compounds read low",1
same,normalized growth,"locus YER016W, strain bim1, active compounds read low",1.01
same,normalized growth,"locus YER110C, active compounds read low",0.959
same,normalized growth,"locus YER111C, strain swi4, active compounds read low",1.03
same,normalized growth,"locus YER155C, strain BEM2 (second series), active compounds read low",1.01
same,normalized growth,"locus YER155C, strain BEM2, active compounds read low",0.996
same,normalized growth,"locus YER167W, strain BCK2, active compounds read low",0.99
same,normalized growth,"locus YFR010W, strain ubp6, active compounds read low",1.01
same,normalized growth,"locus YGL078C, strain dbp3, active compounds read low",0.968
same,normalized growth,"locus YGL086W, strain mad1, active compounds read low",0.954
same,normalized growth,"locus YGL167C, strain pmr1, active compounds read low",1.01
same,normalized growth,"locus YGL173C, strain kem1, active compounds read low",1
same,normalized growth,"locus YGL227W, strain vid30, active compounds read low",1
same,normalized growth,"locus YGL240W, strain doc1, active compounds read low",0.991
same,normalized growth,"locus YGL248W, strain PDE1, active compounds read low",0.96
same,normalized growth,"locus YGL253W, strain hxk2, active compounds read low",1.01
same,normalized growth,"locus YGR078C, strain PAC10, active compounds read low",0.956
same,normalized growth,"locus YGR135W, strain pre9, active compounds read low",0.928
same,normalized growth,"locus YGR229C, strain SMI1, active compounds read low",0.896
same,normalized growth,"locus YGR252W, strain gcn5, active compounds read low",0.74 (active)
same,normalized growth,"locus YHR013C, strain ard1, active compounds read low",0.989
same,normalized growth,"locus YHR027C, strain rpn1, active compounds read low",1.01
same,normalized growth,"locus YHR030C, strain SLT2, active compounds read low",0.917
same,normalized growth,"locus YHR079C, strain IRE1 (second series), active compounds read low",0.978
same,normalized growth,"locus YHR079C, strain IRE1, active compounds read low",0.925
same,normalized growth,"locus YHR094C, strain hxt1, active compounds read low",0.982
same,normalized growth,"locus YHR129C, strain ARP1, active compounds read low",0.985
same,normalized growth,"locus YHR142W, strain chs7, active compounds read low",0.976
same,normalized growth,"locus YHR200W, strain rpn10, active compounds read low",0.941
same,normalized growth,"locus YIL066C, strain RNR3, active compounds read low",0.986
same,normalized growth,"locus YIL073C, strain SPO22, active compounds read low",0.9
same,normalized growth,"locus YIL125W, strain kgd1, active compounds read low",0.983
same,normalized growth,"locus YIR030C, strain dcg1, active compounds read low",0.961
same,normalized growth,"locus YJL092W, strain hpr5, active compounds read low",1.01
same,normalized growth,"locus YJL095W, strain BCK1 (second series), active compounds read low",0.995
same,normalized growth,"locus YJL095W, strain BCK1, active compounds read low",0.871 and 0.958
same,normalized growth,"locus YJL115W, strain asf1, active compounds read low",1.01
same,normalized growth,"locus YJL129C, strain trk1, active compounds read low",0.999
same,normalized growth,"locus YJL134W, strain LCB3, active compounds read low",1
same,normalized growth,"locus YJL154C, strain vps35, active compounds read low",1.01
same,normalized growth,"locus YJL164C, strain tpk1, active compounds read low",0.997
same,normalized growth,"locus YJL166W, strain qcr8, active compounds read low",0.996
same,normalized growth,"locus YJL168C, strain set2, active compounds read low",0.978
same,normalized growth,"locus YJL187C, strain SWE1 (second series), active compounds read low",0.968
same,normalized growth,"locus YJL187C, strain SWE1, active compounds read low",0.992
same,normalized growth,"locus YJR066W, strain TOR1, active compounds read low",0.863
same,normalized growth,"locus YKL009W, strain mrt4, active compounds read low",0.972
same,normalized growth,"locus YKL068W, active compounds read low",0.993
same,normalized growth,"locus YKL085W, strain MDH1 (second series), active compounds read low",0.979
same,normalized growth,"locus YKL085W, strain MDH1, active compounds read low",0.979
same,normalized growth,"locus YKL160W, strain elf1, active compounds read low",0.991
same,normalized growth,"locus YKR001C, strain vps1, active compounds read low",0.871 (active)
same,normalized growth,"locus YKR026C, strain gcn3, active compounds read low",1.01
same,normalized growth,"locus YKR091W, strain srl3, active compounds read low",0.999
same,normalized growth,"locus YLL001W, strain dnm1, active compounds read low",1.01
same,normalized growth,"locus YLL026W, active compounds read low",1.01
same,normalized growth,"locus YLL041C, strain sdh2, active compounds read low",1.01
same,normalized growth,"locus YLR027C, strain aat2, active compounds read low",1
same,normalized growth,"locus YLR039C, strain RIC1, active compounds read low",0.903
same,normalized growth,"locus YLR058C, strain SHM2, active compounds read low",0.96
same,normalized growth,"locus YLR102C, strain apc9, active compounds read low",0.986
same,normalized growth,"locus YLR113W, strain HOG1, active compounds read low",0.949
same,normalized growth,"locus YLR221C, strain rsa3, active compounds read low",0.997
same,normalized growth,"locus YLR258W, strain gsy2, active compounds read low",0.982
same,normalized growth,"locus YLR262C, strain YPT6 (second series), active compounds read low",0.949
same,normalized growth,"locus YLR268W, strain sec22, active compounds read low",0.927
same,normalized growth,"locus YLR320W, strain mms22, active compounds read low",0.993
same,normalized growth,"locus YLR330W, strain CHS5, active compounds read low",0.976
same,normalized growth,"locus YLR342W, strain FKS1, active compounds read low",1
same,normalized growth,"locus YLR357W, strain rsc2, active compounds read low",0.989
same,normalized growth,"locus YLR370C, strain arc18, active compounds read low",1
same,normalized growth,"locus YLR371W, strain rom2, active compounds read low",0.945
same,normalized growth,"locus YLR384C, strain iki3, active compounds read low",1.01
same,normalized growth,"locus YLR418C, strain cdc73, active compounds read low",0.855
same,normalized growth,"locus YML016C, strain PPZ1, active compounds read low",0.985
same,normalized growth,"locus YML032C, strain rad52, active compounds read low",0.951
same,normalized growth,"locus YML120C, strain ndi1, active compounds read low",0.997
same,normalized growth,"locus YML124C, strain tub3, active compounds read low",0.981
same,normalized growth,"locus YMR058W, strain fet3, active compounds read low",1.01
same,normalized growth,"locus YMR078C, strain ctf18, active compounds read low",0.976
same,normalized growth,"locus YMR125W, strain sto1, active compounds read low",1.01
same,normalized growth,"locus YMR129W, active compounds read low",1
same,normalized growth,"locus YMR205C, strain PFK2, active compounds read low",0.991
same,normalized growth,"locus YMR223W, strain ubp8, active compounds read low",0.95
same,normalized growth,"locus YMR231W, strain pep5, active compounds read low",0.995
same,normalized growth,"locus YMR263W, strain SAP30, active compounds read low",0.97
same,normalized growth,"locus YMR307W, strain GAS1, active compounds read low",0.787
same,normalized growth,"locus YNL067W, strain RPL9B, active compounds read low",0.968
same,normalized growth,"locus YNL071W, strain lat1, active compounds read low",1
same,normalized growth,"locus YNL128W, strain TEP1, active compounds read low",1.01
same,normalized growth,"locus YNL183C, strain NPR1, active compounds read low",0.913
same,normalized growth,"locus YNL209W, strain ssb2, active compounds read low",0.999
same,normalized growth,"locus YNL233W, strain BNI4, active compounds read low",0.908
same,normalized growth,"locus YNL248C, strain rpa49, active compounds read low",1.01
same,normalized growth,"locus YNL250W, strain rad50, active compounds read low",0.997
same,normalized growth,"locus YNL271C, strain bni1, active compounds read low",0.98
same,normalized growth,"locus YNL298W, strain CLA4, active compounds read low",0.965
same,normalized growth,"locus YNL307C, strain MCK1, active compounds read low",0.903 (active)
same,normalized growth,"locus YNL322C, strain KRE1 (second series), active compounds read low",1.01
same,normalized growth,"locus YNR049C, strain mso1, active compounds read low",1
same,normalized growth,"locus YNR052C, strain pop2, active compounds read low",0.977
same,normalized growth,"locus YOL012C, strain htz1",0.766
same,normalized growth,"locus YOL147C, strain pex11, active compounds read low",0.96
same,normalized growth,"locus YOR001W, strain rrp6, active compounds read low",1.01
same,normalized growth,"locus YOR061W, strain CKA2, active compounds read low",1
same,normalized growth,"locus YOR069W, strain VPS5, active compounds read low",0.995
same,normalized growth,"locus YOR070C, strain gyp1, active compounds read low",1.02
same,normalized growth,"locus YOR080W, strain dia2, active compounds read low",1.01
same,normalized growth,"locus YOR083W, strain WHI5, active compounds read low",0.99
same,normalized growth,"locus YOR106W, strain vam3, active compounds read low",0.989
same,normalized growth,"locus YOR136W, strain idh2, active compounds read low",0.976
same,normalized growth,"locus YOR144C, strain elg1, active compounds read low",0.979
same,normalized growth,"locus YOR184W, strain ser1, active compounds read low",0.887
same,normalized growth,"locus YOR231W, strain MKK1, active compounds read low",0.949
same,normalized growth,"locus YOR265W, strain rbl2, active compounds read low",1.01
same,normalized growth,"locus YOR270C, strain vph1, active compounds read low",0.945
same,normalized growth,"locus YOR290C, strain snf2, active compounds read low",0.986
same,normalized growth,"locus YOR316C, strain cot1, active compounds read low",0.991
same,normalized growth,"locus YPL051W, strain arl3, active compounds read low",0.997
same,normalized growth,"locus YPL078C, strain atp4, active compounds read low",0.991
same,normalized growth,"locus YPL106C, strain sse1, active compounds read low",0.948
same,normalized growth,"locus YPL240C, strain hsp82, active compounds read low",0.994
same,normalized growth,"locus YPL241C, strain CIN2, active compounds read low",1.01
same,normalized growth,"locus YPL256C, strain CLN2, active compounds read low",0.904
same,normalized growth,"locus YPR119W, strain clb2, active compounds read low",0.982
same,normalized growth,"locus YPR141C, strain kar3, active compounds read low",0.979
same,normalized growth,"locus YPR163C, strain tif3, active compounds read low",0.866 (active)
same,normalized growth,"locus YPR167C, strain met16, active compounds read low",0.955
same,normalized growth,"strain wtn01, active compounds read low",0.942
